From PubChem BioAssay AID485313 (National Center for Advancing Translational Sciences (NCATS), 2010)
Among all 320,000 compounds or so, about 7,600 (2.4%) were called active. Where a call stands in place of a potency, no number is given. Inconclusive results (about 3%) are left out. This is one part of a sample in which actives are shown more often than they occur. The call rests on the fitted dose curve; in most records, active means well fitted activation curve with a large enough effect; inconclusive means small, poorly fitted or top-dose-only effect; inactive means no such curve, though single readings can be large or run the other way.

Test: qHTS Assay for NPC1 Promoter Activators; further: nearly all actives have a fitted effect of over 60% in size;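 on activation: reporter is driven by a mutant NPC1 promoter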
Conditions: Huh7 NPC1 promoter luciferase reporter, 24 h; series mostly up to 9.22 µM
In short: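 Stable NPC1-promoter luciferase Huh7 line; cpd (DMSO) 24 h, 37 °C, 5% CO2; Amplite luciferase reagent 10 min RT; luminescence readout. qHTS format.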
Potency means the concentration at half of the fitted maximal effect.

| Compound | Potency |
| --- | --- |
| O=C(OCC(=O)N1CCCCCC1)c1cnc(Cl)c(Cl)c1 | inactive |
| O=C(COC(=O)c1cc(=O)[nH]c2ccccc12)NCc1cccc(Cl)c1 | inactive |
| CCCCC/C=C/C1=CC(=O)C[C@H](c2ccc(Cl)cc2)C1 | inactive |
| CN(Cc1ccccc1)C(=O)c1ccc(COc2ccccc2)cc1 | inactive |
| O=C(Nc1ccnc(-c2ccncc2)n1)c1cccs1 | inactive |
| Cc1ccc(NC(=O)Nc2ccccc2)c(Br)c1 | 3550 nM (active) |
| Cc1sc(NC(=O)c2ccc3ncsc3c2)c(C(N)=O)c1C | 1580 nM (active) |
| C[C@H](OC(=O)n1ccnc1)[C@@H]1O[C@@]2(C)CCC[C@@H]1O2 | inactive |
| O=C(COC(=O)c1ccc(O)cc1O)NNC(=O)c1cccs1 | inactive |
| CCOC(=O)C1=C(c2ccccc2)O/C(=C(/C(=O)OC)C(F)(F)F)S1 | inactive |
| COc1ccc(C(=O)NNC(=O)c2cnccn2)cc1[N+](=O)[O-] | inactive |
| CC(NC(=O)c1ccc(S(=O)(=O)Nc2ccccc2)cc1)c1ccc(S(N)(=O)=O)cc1 (centres undefined) | inactive |
| O=C(OCC(=O)N1CCc2ccccc21)c1ccc([N+](=O)[O-])cc1 | inactive |
| COc1ccccc1-c1cc(C(=O)NCCCn2ccnc2)no1 | inactive |
| COc1ccc(S(=O)(=O)Nc2ccc3cn[nH]c3c2)cc1[N+](=O)[O-] | inactive |
| CN(Cc1cccs1)C(=O)CN1C(=O)c2ccccc2S1(=O)=O | inactive |
| Clc1ccc(-c2cc(-c3ccccn3)on2)c(Cl)c1 | 100 nM (active) |
| COc1cccc(C(=O)Nc2ccc(N3CCCC3)cc2)c1 | 891 nM (active) |
| CCCCCCCCCCOC(=O)C[N+](C)(C)CC1CCCCC1O (centres undefined) | inactive |
| CC(=O)Nc1ccc(S(=O)(=O)Nc2cccc(NC(=O)C(C)(C)C)c2)cc1 | inactive |
| CN(C(=O)CSc1nnc(-c2ccc3c(c2)OCO3)o1)C1CCS(=O)(=O)C1 (centres undefined) | inactive |
| Cc1ccc(-n2nc(C)c(C(=O)O)c2-n2cccc2)cc1 | inactive |

| Compound | Potency |
| --- | --- |
| O=C(Nc1ccc(NC(=O)c2ccccc2F)cc1)c1ccccc1F | inactive |
| c1ccc(CN=C2Nc3ccccc3CS2)nc1 | 2510 nM (active) |
| CC(=O)Nc1ccc(S(=O)(=O)N2CCn3cccc3C2C)cc1 (centres undefined) | inactive |
| Cc1ccccc1NC(=O)C1CCN(C(=O)NC2CCCCC2)CC1 | inactive |
| Cc1ccc(N/N=C2\COC(C)(C)CC2=O)cc1 | 2820 nM (active) |
| COC(=O)CNS(=O)(=O)c1ccc(OC)cc1 | inactive |
| O=C(O)c1ccc2c(c1)C(=O)N(c1ccc(/C=C/C(=O)c3ccccc3)cc1)C2=O | inactive |
| CC(=O)c1sc(N/N=C\c2ccc(C)cc2)nc1C | 3550 nM (active) |
| CC1CCCC(C)N1C(=O)COC(=O)COc1ccccc1C#N (centres undefined) | inactive |
| COc1ccc(Cc2nnc(N/N=C/c3ccccc3O)[nH]c2=O)cc1OC | inactive |
| O=C(CCNS(=O)(=O)c1ccc(Br)cc1)NCC1CCCO1 (centres undefined) | inactive |
| O=C(C1CCC1)N1CCN(S(=O)(=O)c2ccc([N+](=O)[O-])cc2)CC1 | inactive |
| CC(=O)Nc1ccc(S(=O)(=O)NC(C)C(=O)OCCOc2ccc(F)cc2)cc1 (centres undefined) | inactive |
| COc1ccc(C(=O)O/N=C(\N)c2ccccn2)cc1[N+](=O)[O-] | 2510 nM (active) |
| Clc1ccc(-c2ncc3ccccn23)c(Cl)c1 | inactive |
| CCC(C)N(C(=O)CSc1ncnc2c1cnn2-c1ccccc1)C1CCS(=O)(=O)C1 (centres undefined) | inactive |
| CC(=O)Nc1ccc(NC(=S)NC(=O)/C=C/c2ccccc2)cc1 | inactive |
| Brc1ccc(CN2CC[C@H]3C=CCc4cccc(c43)C2)cc1 | inactive |
| Cc1ccc(C)c(NC(=S)NNC(=O)c2csc(C)c2)c1 | inactive |
| CC1(C)CC(=O)C=C(c2cccc3c2Oc2ccccc2S3)C1 | inactive |
| O=C(Nc1ccccc1N1CCCCC1)c1ccc2nccnc2c1 | inactive |
| Cc1ccc(S(=O)(=O)CCC(=O)OCC(=O)NCCc2ccc(S(N)(=O)=O)cc2)cc1 | inactive |

| Compound | Potency |
| --- | --- |
| CCC1CCC2(CC1)NC(=O)N(CC(=O)Nc1ccc(OC)cc1)C2=O (centres undefined) | inactive |
| CNC(=S)N/N=C/c1ccc(N2CCOCC2)s1 | inactive |
| CCCc1nc2ccccc2c(=O)n1NC(=O)c1c(O)c2ccccc2[nH]c1=O | inactive |
| O=C(O)c1ccccc1N=N/C(=N/Nc1cc(S(=O)(=O)O)ccc1O)c1ccccc1 | inactive |
| CCC(=O)Nc1ccc2nn(-c3ccc(F)cc3)nc2c1 | 355 nM (active) |
| Cc1ccc(OCC(=O)Nc2nnc(-c3ccco3)s2)cc1 | inactive |
| Cc1ccc(C(=O)NNC2=Nc3cc([N+](=O)[O-])ccc3OC2)cc1 | inactive |
| CCOc1ccc(NC(=S)N2CCC(NC(=O)c3ccccc3)CC2)cc1 | inactive |
| Cc1ccc(NS(=O)(=O)c2ccc3c(c2)CC(=O)N3)cc1Cl | inactive |
| Cc1occc1-c1nnc(SCC(=O)NC2CCCCC2)o1 | inactive |
| Cc1ccc(-c2noc(CN3CCN(Cc4ccccc4)CC3)n2)cc1 | inactive |
| Cc1cc(Cl)c2oc(C(=O)N(C)C(C)c3ccccn3)c(C)c2c1 (centres undefined) | inactive |
| C1=C(CCNc2ncnc3c2cnn3-c2ccccc2)CCCC1 | 1780 nM (active) |
| CN(CC(=O)NCCc1ccc(F)cc1)CC(=O)Nc1ccc(F)c(F)c1F | inactive |
| Cc1ccc(S(=O)(=O)N(C)C)cc1NC(=O)c1ccc(-n2cncn2)c([N+](=O)[O-])c1 | inactive |
| Cc1ccc(-c2csc(-c3cc(C)on3)n2)cc1 | inactive |
| Cc1ccc(-c2noc(CSc3nnc(-c4ccncc4)n3-c3ccc(F)cc3)n2)cc1 | inactive |
| O=C(Nc1ccccc1N1CCOCC1)c1ccncc1 | inactive |
| O=[N+]([O-])c1ccc(NC(=S)N2CCN(c3ccccn3)CC2)cc1 | inactive |
| O=C(OCc1cc(=O)n2ccsc2n1)C1(c2ccc(Cl)cc2)CC1 | inactive |
| O=C(CCc1ccccc1)Nc1cccc(-c2nnc(-c3ccco3)o2)c1 | inactive |
| CC(C)(C)OC(=O)NCCCCCNC(=O)c1nc[nH]c1C(=O)NCc1ccccc1 | inactive |

| Compound | Potency |
| --- | --- |
| C=CCNC(=O)c1ccc(C)c(Br)c1 | inactive |
| Cn1c(=NC(=O)C2CC2)sc2cc(F)cc(F)c21 | inactive |
| O=C(Nc1ccon1)c1sc2ccccc2c1Cl | 3980 nM (active) |
| CCN(CC(=O)NCc1ccc(Cl)cc1)C(=O)c1c(C)noc1C | inactive |
| COc1ccc(Cl)cc1NC(=O)CN(C)CC(=O)Nc1ccc2c(c1)OCO2 | inactive |
| CCN(CC)CCCNC(=O)COc1ccc2oc3c(c2c1)CCCC3 | inactive |
| Cc1nonc1NC(=O)CSc1nc2ccccc2cc1C#N | inactive |
| COc1ccccc1C(CNC(=O)c1ccc(C)c(S(=O)(=O)N2CCCCC2)c1)N(C)C (centres undefined) | inactive |
| CCc1cc(C(=O)Nc2nnc(C3CC3)s2)sc1C | inactive |
| CCOc1ccc(NC(=O)CN(C)C(=O)Cc2sc(C)nc2-c2ccc(F)cc2)cc1OCC | inactive |
| CC(C)(C)OC(=O)N/N=C/c1ccc(C(=O)O)cc1 | inactive |
| CC(OC(=O)c1cc2ccccc2o1)C(=O)Nc1ccc(N2CCOCC2)cc1 (centres undefined) | inactive |
| CC1(C(=O)OCC(=O)Nc2ncc(Cl)cc2Cl)CC1(Cl)Cl (centres undefined) | inactive |
| NS(=O)(=O)c1ccc2nc(NC(=O)C3=COCCO3)sc2c1 | 1780 nM (active) |
| CCOc1ccc(-c2nnc(-c3ccco3)o2)cc1 | 631 nM (active) |
| COc1ccc(C(=O)OCC(=O)N2CC(=O)Nc3ccccc32)cc1Br | inactive |
| Cc1ccc(-c2nc(-c3ccncc3)no2)c(C)c1 | 3160 nM (active) |
| O=C(COC(=O)CNC(=O)C1CCCCC1)Nc1cccc(F)c1 | inactive |
| CC(C)n1ncc2c(C(=O)Nc3ccc(CC#N)cc3)cc(C3CC3)nc21 | inactive |
| O=C(Nc1cccc(F)c1)NC1CCCc2ccccc21 (centres undefined) | inactive |
| CCN(CC)CCCNC(=S)N(CCO)Cc1cc2cc3c(cc2[nH]c1=O)OCO3 | inactive |
| COc1ccc(C)cc1NC(=O)CN1c2cccc3cccc(c23)S1(=O)=O | inactive |

| Compound | Potency |
| --- | --- |
| CCN(CC)C(=O)c1nc[nH]c1C(=O)N(C)Cc1ccccc1 | inactive |
| COc1ccccc1/C=C/C(=O)OCC(=O)NC1CCCCCC1 | inactive |
| O=C(CNc1ccccc1N1CCCC1=O)Nc1cc(Cl)ccc1-n1cncn1 | inactive |
| Cc1cccc(NC(=O)COc2ccc(Br)cc2C)n1 | 2820 nM (active) |
| COC(=O)c1ccc(NCC(=O)c2ccccc2)cc1 | 2510 nM (active) |
| CNS(=O)(=O)c1cccc(C(=O)OCC(=O)N2c3ccccc3NC(=O)C2(C)C)c1 | inactive |
| Cc1ccc(NC(=O)c2csc3c2CCCC3)cc1 | 2820 nM (active) |
| O=C(Nc1ccc2c(c1)OCO2)C1CC(c2c(F)cccc2Cl)=NO1 (centres undefined) | 3980 nM (active) |
| Cc1c(NS(=O)(=O)c2cc(C(=O)NCCc3ccc(F)cc3)cc(Cl)c2Cl)c(=O)n(-c2ccccc2)n1C | inactive |
| COc1ccc(-c2cn3ccc(C)cc3n2)cc1 | 112 nM (active) |
| O=C(NCc1ccccc1CN1CCCC1)C1CCN(S(=O)(=O)c2ccc(Cl)cc2)CC1 | inactive |
| CCC(=O)c1ccc(OCC(=O)Nc2ccc(N3CCCCC3)cc2)cc1 | inactive |
| Cc1sc2ncnc(N3CCC(C(=O)Nc4ccc(F)cc4Cl)CC3)c2c1C | inactive |
| Cc1cc(NC(=O)COc2ccc([N+](=O)[O-])cc2)no1 | inactive |
| O=C(/C=C/c1cnc2ccccc2n1)NC1CCCCCC1 | 3550 nM (active) |
| CCOC(=O)c1ccc(NC(=O)Cc2cccs2)cc1 | 3550 nM (active) |
| CCOC(=O)CSc1nnc(-c2ccc([N+](=O)[O-])cc2)o1 | inactive |
| O=C(CCNC(=O)c1ccc(Br)cc1)NCC(c1ccco1)N1CCCCC1 (centres undefined) | inactive |
| O=C(CN1CCc2ccccc2C1)Nc1cccc(S(=O)(=O)N2CCOCC2)c1 | inactive |
| Cc1ccc(S(=O)(=O)N2CCCCC2)cc1C(=O)N1CCN(CCO)CC1 | inactive |
| CC(OC(=O)c1ccccc1NCCO)C(=O)Nc1ccnn1C(C)C (centres undefined) | inactive |
